Measurements as given in the supplement of paper PMC9694430.

Experiments:
Test in all cases: thermal shift delta Tm vs DMSO control; higher = stronger stabilization (binding)
Settings in all cases: 12.5 µM; protein concentration 2 µM
LOC_OS01G57100-cb003 = tested on: LOC_OS01G57100-cb003
In short: (§1)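 Heating from 25°C to 95°C at 0.05°C/s, fluorescence was recorded for 19.5 μl wells of 2 μM E. coli-expressed, purified rice kinase domain in 100 mM potassium phosphate pH 7.5, 150 mM NaCl, 10% glycerol and 5 × SYPRO Orange with compound in DMSO. Boltzmann fits gave melting temperatures for this differential scanning fluorimetry assay. The shift reported is the mean of three replicates against the DMSO-only protein.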

LOC_OS01G60330-cb001 = tested on: LOC_OS01G60330-cb001
In short: as §1

LOC_OS01G60700-cb002 = tested on: LOC_OS01G60700-cb002
In short: as §1

LOC_OS01G63280-cb003 = tested on: LOC_OS01G63280-cb003
In short: as §1

LOC_OS01G67340-cb003 = tested on: LOC_OS01G67340-cb003
In short: as §1

LOC_OS01G70970-cb002 = tested on: LOC_OS01G70970-cb002
In short: as §1

LOC_OS02G07810-cb001 = tested on: LOC_OS02G07810-cb001
In short: as §1

LOC_OS02G08530-cb003 = tested on: LOC_OS02G08530-cb003
In short: as §1

LOC_OS02G14120-cb001 = tested on: LOC_OS02G14120-cb001
In short: as §1

LOC_OS02G17970-cb001 = tested on: LOC_OS02G17970-cb001
In short: as §1

LOC_OS02G45750-cb003 = tested on: LOC_OS02G45750-cb003
In short: as §1

LOC_OS02G54510-cb004 = tested on: LOC_OS02G54510-cb004
In short: as §1

LOC_OS03G04050-cb001 = tested on: LOC_OS03G04050-cb001
In short: as §1

LOC_OS03G12390-cb001 = tested on: LOC_OS03G12390-cb001
In short: as §1

LOC_OS03G27990-cb004 = tested on: LOC_OS03G27990-cb004
In short: as §1

LOC_OS03G50450-cb001 = tested on: LOC_OS03G50450-cb001
In short: as §1

LOC_OS03G50810-cb003 = tested on: LOC_OS03G50810-cb003
In short: as §1

LOC_OS04G35114-cb001 = tested on: LOC_OS04G35114-cb001
In short: as §1

LOC_OS04G38480-cb003 = tested on: T1, LOC_OS04G38480-cb003
T1 sequence (whole entry): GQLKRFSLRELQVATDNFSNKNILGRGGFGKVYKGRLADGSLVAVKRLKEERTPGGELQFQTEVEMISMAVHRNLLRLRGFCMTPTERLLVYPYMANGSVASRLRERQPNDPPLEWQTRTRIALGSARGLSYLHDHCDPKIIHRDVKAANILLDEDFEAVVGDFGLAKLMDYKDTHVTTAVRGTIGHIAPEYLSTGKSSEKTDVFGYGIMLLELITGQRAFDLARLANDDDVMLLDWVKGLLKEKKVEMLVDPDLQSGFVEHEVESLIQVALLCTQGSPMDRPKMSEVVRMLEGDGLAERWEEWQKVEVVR
In short: as §1

LOC_OS04G41100-cb001 = tested on: T2, LOC_OS04G41100-cb001
T2 sequence (whole entry): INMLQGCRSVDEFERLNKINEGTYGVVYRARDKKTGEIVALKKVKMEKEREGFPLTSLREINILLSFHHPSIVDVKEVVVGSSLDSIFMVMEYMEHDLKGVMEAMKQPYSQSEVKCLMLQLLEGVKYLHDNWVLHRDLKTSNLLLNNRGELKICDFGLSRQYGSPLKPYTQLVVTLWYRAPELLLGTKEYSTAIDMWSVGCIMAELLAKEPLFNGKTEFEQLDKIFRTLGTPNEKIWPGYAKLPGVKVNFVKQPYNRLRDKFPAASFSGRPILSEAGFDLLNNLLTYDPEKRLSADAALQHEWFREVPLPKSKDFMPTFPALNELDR
In short: as §1
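Note: purified Escherichia coli-expressed rice kinase domain construct.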

Row | Compound | thermal shift delta Tm (LOC_OS01G57100-cb003) [°C] | thermal shift delta Tm (LOC_OS01G60330-cb001) [°C] | thermal shift delta Tm (LOC_OS01G60700-cb002) [°C] | thermal shift delta Tm (LOC_OS01G63280-cb003) [°C] | thermal shift delta Tm (LOC_OS01G67340-cb003) [°C] | thermal shift delta Tm (LOC_OS01G70970-cb002) [°C] | thermal shift delta Tm (LOC_OS02G07810-cb001) [°C] | thermal shift delta Tm (LOC_OS02G08530-cb003) [°C] | thermal shift delta Tm (LOC_OS02G14120-cb001) [°C] | thermal shift delta Tm (LOC_OS02G17970-cb001) [°C] | thermal shift delta Tm (LOC_OS02G45750-cb003) [°C] | thermal shift delta Tm (LOC_OS02G54510-cb004) [°C] | thermal shift delta Tm (LOC_OS03G04050-cb001) [°C] | thermal shift delta Tm (LOC_OS03G12390-cb001) [°C] | thermal shift delta Tm (LOC_OS03G27990-cb004) [°C] | thermal shift delta Tm (LOC_OS03G50450-cb001) [°C] | thermal shift delta Tm (LOC_OS03G50810-cb003) [°C] | thermal shift delta Tm (LOC_OS04G35114-cb001) [°C] | thermal shift delta Tm (LOC_OS04G38480-cb003) [°C] | thermal shift delta Tm (LOC_OS04G41100-cb001) [°C]
1 | CNC(=O)c1cc(Oc2ccc(NC(=O)Nc3cc(C(C)(C)C)nn3-c3ccc4ncccc4c3)c(F)c2)ccn1 [Rebastinib (DCC-2036)] | 2.72 | 1.36 | 0.84 | 11.5 | 0.32 | 3.62 | 1.36 | 2.28 | 8.15 | 1.32 | 12.3 | 6.64 | 0.59 | 5.55 | 0.52 | 0.33 | 5.06 | 0.84 | 2.8 | 5.27
2 | CCCCCCCCCCCCCCCCCCOP(=O)([O-])OC1CC[N+](C)(C)CC1 [Perifosine (KRX-0401)] | -2.51 | -0.68 | -0.73 | -3.09 | -1.14 | -3.45 | -0.99 | -1.07 | -2.06 | -0.45 | -1.3 | -1.77 | -3.06 | -3.5 | -2.47 | -2.45 | -1.54 | -3.56 | -0.3 | -0.69
3 | CCN1CCN(Cc2ccc(Nc3ncc(F)c(-c4cc(F)c5nc(C)n(C(C)C)c5c4)n3)nc2)CC1 | -0.28 | 0.1 | 0.59 | 0.27 | 0.39 | -0.01 | 0.46 | 2.49 | 5.93 | 0.23 | 3.28 | 0.25 | 0.17 | 1.39 | 0.47 | 0.16 | 2.97 | 2.79 | 1.91 | 5.62
4 | NC[C@@](O)(c1ccc(Cl)cc1)c1ccc(-c2cn[nH]c2)cc1 | 2.29 | 1.43 | 1.37 | 0.56 | 0.77 | 0.29 | 0.52 | 0.75 | 1.05 | 0.63 | 1.24 | 0.3 | 0.31 | 0.49 | 0.56 | 0.8 | 0.36 | 1.05 | 1.51 | 0.81
5 | COc1cc2ncnc(Sc3nnc(C)s3)c2cc1OC | 0.73 | 0.26 | 0.74 | -0.21 | 0.41 | -0.08 | -0.06 | 0.96 | 2.55 | -0.07 | 2.63 | 0.34 | 0.71 | -0.23 | 0.56 | 0.5 | 0.54 | 2.86 | 0.54 | 0.9
6 | CC(C)Oc1ccc(-c2nn([C@@H](C)c3oc4ccc(F)cc4c(=O)c3-c3cccc(F)c3)c3ncnc(N)c23)cc1F | 1.03 | 1.25 | 0.79 | 0.47 | 0.6 | 0.55 | -0.1 | 0.12 | 1.41 | 1.06 | -0.54 | 0.17 | 0.23 | -0.28 | 0.5 | -0.25 | 0.13 | 1.09 | 1.36 | 0.19
7 | FC(F)(F)c1ccc(/C=C/c2nc(COc3ccc(CCCCn4ccnn4)cc3)co2)cc1 [Mubritinib (TAK 165)] | 0.83 | 0.99 | 0.41 | 0.22 | -0.98 | 0.3 | 0.23 | 0.63 | 0.38 | 0.37 | 0.54 | 0.1 | 0.37 | 0 | 0.51 | 0.76 | 0.3 | 0.27 | 0.25 | 0.36
8 | CC(C)(C)S(=O)(=O)c1ccc2nccc(Nc3n[nH]c4ccc(F)cc34)c2c1 | 0.91 | 0.99 | 0.81 | -0.25 | 0.66 | 0.6 | 0.19 | 0.61 | 0.25 | 0.37 | 0.81 | 0.59 | 0.15 | 0.75 | 0.12 | -0.21 | 0.11 | 3.68 | 0.32 | 0.12
9 | COc1cc2nccc(Oc3ccc(NC(=O)c4cn(C(C)C)c(=O)n(-c5ccc(F)cc5)c4=O)cc3F)c2cc1OC | 0.85 | 0.41 | 0.47 | -0.09 | 0.68 | 0.8 | -0.36 | 0.66 | 8.24 | 1.66 | 1.35 | 0.3 | 0.61 | 0.23 | 0.52 | 0.71 | 1.15 | 0.49 | 3.7 | 0.44
10 | C=CC(=O)Nc1cccc(Sc2nc(Nc3ccc(N4CCN(C)CC4)cc3)ncc2Cl)c1 | -1.98 | 1.15 | 0.75 | 0.45 | 0.87 | 7.21 | 0.82 | 2.38 | 6.55 | 0.58 | 1.15 | 0.86 | 0.43 | 2.55 | 2.86 | 1.29 | 4.92 | 4.33 | 1.07 | 1.47
11 | C=CC(=O)Nc1ccc(CN2C(=O)N(c3cc(OC)cc(OC)c3)Cc3cnc(Nc4ccc(N5CCN(C)CC5)cc4)nc32)cc1 | 3.1 | 0.63 | 2.43 | 0.9 | 0.61 | 1.17 | 1.48 | 1.77 | 2.28 | 1.39 | 1.47 | 1.08 | 0.74 | 0.1 | 0.49 | 0.33 | 0.75 | 1.29 | 2.8 | 0.83
12 | CCOc1cc2ncc(C#N)c(Nc3ccc(OCc4ccccn4)c(Cl)c3)c2cc1NC(=O)/C=C/CN(C)C [Neratinib (HKI-272)] | 1.51 | 0.66 | 1.67 | 1.02 | 1.41 | 0.3 | 0.52 | 1 | 1.97 | 1.71 | 4.68 | 0.16 | 0.41 | 0.55 | 1.01 | 0.39 | 1.2 | 5.53 | 1.27 | 0.15
